# Source: the supplement of paper PMC6555819
# Tested on: LXRa homodimer (NR concentration 270 nM)
# Assay: PBM binding z-score (relative to random genomic background probes); higher = stronger binding; sequences stand for … in GC…GCGATTGACAGCGTAGAATGAAGG
# Method in brief: (§1)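 For binding z-scores, the reference was random background probes on custom Agilent 4×180K protein-binding microarrays. These arrays were incubated 1 h with ligand-free nuclear receptor dimers in PBS pH 7.4, 2% milk, 0.02% Triton X-100, 1 mM DTT, 0.2 mg/mL BSA and 0.4 mg/ml salmon testes DNA. Fluorescence was scanned after antibody detection of each partner (one per run) and regression-normalized.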
row,Sequence,PBM binding z-score
1,GCTTGGAGATCAAGGTTAAGAAAGACTAAGCTAA,-0.403
2,CCGAGTAGGTTATGGGGCATCCAGGCAACGGTGA,-0.312
3,CCTTACGGGTCACGAGGTTATAGCACGACGAGCG,0.401
4,CCTCCTGGGCCAAAGGTCATTGATTCCAATGCTC,3.68
5,GATACCGGGTCAGCTAGAGGCCAGAGTATGGAAA,-0.9
6,AGAACGAGGGCACGCTGAGTTGACAGCAGAGTAG,-0.526
7,CGAATTAGGTCAGAACAGGACAGTGAAGGATGAT,0.144
8,CGAACTAGGTCATCGACAGGACAGTGAATAGTAA,0.8
9,ATCGAAAGGTCGAGGTGGGTATAGAGAAAGGGAA,0.722
10,TAGCCTAGGTCAGATCGGGCCACTATACGCTATA,-0.308
11,ACTCGGAGGACAAAGGTCAGACCTACGCCAGTGA,2.02
12,AGACCGAGGGCAATGAGTTGATAGCACGGGTGGC,-0.495
13,TGAACGAGGTTAAAGATCAGGGAACGTGGCGTCG,-0.236
14,CCTAGTTAGTCAGGAGGTCACACACCGGATATGA,2.46
15,CAAACTAGGTCACGAAAGGTCCAAGTCGAATGAC,0.544
16,CAACCAAGGTGAACAAGGTCGTTGATTACTATTC,0.275
17,AGAATGACGTTACCAAAGATCAGGGAAACGCTTG,-0.236
18,GCTGCTAGTTCAGGTTGGTCAGCTAACGGGTACG,-0.196
19,ACTCGGAGGACCAAGGTCAGAGCTACGCCAGTGA,-0.312
20,TAGCCTAGGTCATTCACGGGCCAGTATAGAAAGC,0.702

row,Sequence,PBM binding z-score
1,TAGCCTAGGTCATGCAGGGGCCAGTATAGAAAGC,-0.0993
2,TCGAGTAGGATACCAATGGGGCATTCAGCTTTCT,-0.966
3,TCCTATAGGTAAACAGGTGAAAGTCCGTAAGTTA,0.24
4,GCGACTGGGGCATCAGCCGGTTACCATAACTTAA,-0.599
5,CCTAGCAGGCCAATCTGCGTCACTCAAGGCTTGA,-0.462
6,CGAACTAGGTCAAGGGCAGTGAATCTCCGCACGC,-0.0571
7,ACTCGCAGGACAAAGGTCAGAGCTACGCCAGTGA,1.13
8,GATACACGGTCAGCTAGAGGCCAGAGTATGGAAA,-0.281
9,CCTAGCAGGCCCATCTGGGTCACTCAAGGCTTGA,-0.426
10,ATCTCTAGGTAAAAGTTCAGTGGATCCCGAGGAT,1.37
11,TCTTGTAGATCAAAGGTTATGAAAGCCGAAGCCT,0.00882
12,CGTCCAAGGTCATAGGAGGTCCGTGAAGACAGAT,0.811
13,CCGACTGGGGCAAGGTTAGCATAACGCACAGCCA,-0.322
14,CGTCAAAGTTCAACTAAGGTAACGGAAAGCACGC,3.33
15,AACACAGGGTCACTAGGCCAGAGTAGGTACGAAT,0.354
16,GCTTGTAGATCAAGATTAAGAAAGACTAAGCTAA,-0.561
17,GCATAGAGGTAATACAAGGTGAAAGTCCGATTGT,-0.00697
18,AGTCAAGGTTCACTAGGTAACGTAAGATTCAGCT,0.713
19,TCTTGTAGATCAATAGAGGTTAAGAATGTGCGCT,0.456
20,CCTATTAGTTGACCATAAGGGCTACCGAAGCTCG,0.338

# Tested on: LXRb:RXRa (NR concentration 270 nM, RXRa partner concentration 90 nM)
# Assay: as above
# Method in brief: as §1
row,Sequence,PBM binding z-score
1,GCTTGGAGATCAAGGTTAAGAAAGACTAAGCTAA,0.686
2,CCGAGTAGGTTATGGGGCATCCAGGCAACGGTGA,0.332
3,CCTTACGGGTCACGAGGTTATAGCACGACGAGCG,4.02
4,CCTCCTGGGCCAAAGGTCATTGATTCCAATGCTC,4.79
5,GATACCGGGTCAGCTAGAGGCCAGAGTATGGAAA,1.21
6,AGAACGAGGGCACGCTGAGTTGACAGCAGAGTAG,0.312
7,CGAATTAGGTCAGAACAGGACAGTGAAGGATGAT,0.781
8,CGAACTAGGTCATCGACAGGACAGTGAATAGTAA,2.02
9,ATCGAAAGGTCGAGGTGGGTATAGAGAAAGGGAA,3.12
10,TAGCCTAGGTCAGATCGGGCCACTATACGCTATA,0.919
11,ACTCGGAGGACAAAGGTCAGACCTACGCCAGTGA,3.64
12,AGACCGAGGGCAATGAGTTGATAGCACGGGTGGC,-0.427
13,TGAACGAGGTTAAAGATCAGGGAACGTGGCGTCG,1.57
14,CCTAGTTAGTCAGGAGGTCACACACCGGATATGA,3.68
15,CAAACTAGGTCACGAAAGGTCCAAGTCGAATGAC,2.73
16,CAACCAAGGTGAACAAGGTCGTTGATTACTATTC,2.09
17,AGAATGACGTTACCAAAGATCAGGGAAACGCTTG,-0.336
18,GCTGCTAGTTCAGGTTGGTCAGCTAACGGGTACG,-0.351
19,ACTCGGAGGACCAAGGTCAGAGCTACGCCAGTGA,0.779
20,TAGCCTAGGTCATTCACGGGCCAGTATAGAAAGC,2.48

row,Sequence,PBM binding z-score
1,TAGCCTAGGTCATGCAGGGGCCAGTATAGAAAGC,2.24
2,TCGAGTAGGATACCAATGGGGCATTCAGCTTTCT,-0.394
3,TCCTATAGGTAAACAGGTGAAAGTCCGTAAGTTA,0.845
4,GCGACTGGGGCATCAGCCGGTTACCATAACTTAA,-0.35
5,CCTAGCAGGCCAATCTGCGTCACTCAAGGCTTGA,-0.429
6,CGAACTAGGTCAAGGGCAGTGAATCTCCGCACGC,1.21
7,ACTCGCAGGACAAAGGTCAGAGCTACGCCAGTGA,3.23
8,GATACACGGTCAGCTAGAGGCCAGAGTATGGAAA,-0.57
9,CCTAGCAGGCCCATCTGGGTCACTCAAGGCTTGA,0.484
10,ATCTCTAGGTAAAAGTTCAGTGGATCCCGAGGAT,1.03
11,TCTTGTAGATCAAAGGTTATGAAAGCCGAAGCCT,2.21
12,CGTCCAAGGTCATAGGAGGTCCGTGAAGACAGAT,3.99
13,CCGACTGGGGCAAGGTTAGCATAACGCACAGCCA,-0.208
14,CGTCAAAGTTCAACTAAGGTAACGGAAAGCACGC,4.2
15,AACACAGGGTCACTAGGCCAGAGTAGGTACGAAT,3.63
16,GCTTGTAGATCAAGATTAAGAAAGACTAAGCTAA,-0.525
17,GCATAGAGGTAATACAAGGTGAAAGTCCGATTGT,1.1
18,AGTCAAGGTTCACTAGGTAACGTAAGATTCAGCT,1.93
19,TCTTGTAGATCAATAGAGGTTAAGAATGTGCGCT,1.44
20,CCTATTAGTTGACCATAAGGGCTACCGAAGCTCG,0.131
